hERG WT inh: inhibitors of human wildtype KCNH2 potassium channel; AID 720551; 0.37% of 340,000 active; U2OS, BacMam KCNH2, thallium flux FluxOr; hits give low values; Q12809; activity change, % at 1.84 µM;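 active = maximum activity change below -70%; inconclusive = maximum activity change between -70% and -50%; inactive = maximum activity change above -50%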
Target sequence (Q12809 whole entry, looked up): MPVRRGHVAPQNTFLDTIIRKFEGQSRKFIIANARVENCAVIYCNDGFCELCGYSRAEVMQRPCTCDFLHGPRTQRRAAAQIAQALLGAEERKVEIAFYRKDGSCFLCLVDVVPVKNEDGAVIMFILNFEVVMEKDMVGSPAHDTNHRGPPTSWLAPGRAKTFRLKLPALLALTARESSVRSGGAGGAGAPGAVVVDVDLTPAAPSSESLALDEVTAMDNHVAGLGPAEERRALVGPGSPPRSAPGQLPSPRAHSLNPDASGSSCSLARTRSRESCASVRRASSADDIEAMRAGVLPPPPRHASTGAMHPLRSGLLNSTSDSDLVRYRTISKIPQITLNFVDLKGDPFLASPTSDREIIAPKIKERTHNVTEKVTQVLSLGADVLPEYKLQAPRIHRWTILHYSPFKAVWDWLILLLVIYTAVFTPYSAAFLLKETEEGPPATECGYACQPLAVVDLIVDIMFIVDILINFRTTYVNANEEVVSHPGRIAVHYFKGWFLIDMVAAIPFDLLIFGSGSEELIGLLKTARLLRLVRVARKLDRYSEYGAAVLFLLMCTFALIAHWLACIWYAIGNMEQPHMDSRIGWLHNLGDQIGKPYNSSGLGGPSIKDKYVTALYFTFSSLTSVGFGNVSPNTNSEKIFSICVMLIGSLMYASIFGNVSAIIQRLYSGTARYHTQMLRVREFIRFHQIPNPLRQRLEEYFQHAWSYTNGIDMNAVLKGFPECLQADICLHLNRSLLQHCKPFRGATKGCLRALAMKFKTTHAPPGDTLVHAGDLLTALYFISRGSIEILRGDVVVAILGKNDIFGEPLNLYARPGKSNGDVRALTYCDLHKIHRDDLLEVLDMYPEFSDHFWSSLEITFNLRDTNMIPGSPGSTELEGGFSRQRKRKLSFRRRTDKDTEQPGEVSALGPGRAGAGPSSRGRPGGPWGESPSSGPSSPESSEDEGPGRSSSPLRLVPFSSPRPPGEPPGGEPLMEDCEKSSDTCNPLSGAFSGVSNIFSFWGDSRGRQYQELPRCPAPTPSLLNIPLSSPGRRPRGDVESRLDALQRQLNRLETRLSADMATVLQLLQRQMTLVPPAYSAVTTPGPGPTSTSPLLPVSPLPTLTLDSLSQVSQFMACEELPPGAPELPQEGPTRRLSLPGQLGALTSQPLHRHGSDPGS
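U2OS cells were transduced with wild-type KCNH2 virus (2.03 x 10^8 / mL) for 4 h at room temperature, then cultured overnight at 37 C. Thallium flux was read with FluxOr dye. Rate constants were normalized to DMSO controls.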
RXFP1 antagonist: antagonists of human relaxin receptor RXFP1 | HEK293-RXFP1, relaxin-stimulated cAMP HTRF, 30 min; hits give low values | activity change, negative = inhibition, % at 57.5 µM | 0.59% of 350,000 active;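 active = activity change of -60% or lower, but not beyond a set lower limit; inconclusive = change between -60% and -40%, or beyond the set limit; inactive = change above -40%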
RXFP1 agonist: RXFP1 (human) receptor agonism. Q9HBX9. HEK293T-RXFP1 cAMP TR-FRET, 30 min; response scale: percent of porcine relaxin response, buffer zero. Potency, µM (titrated, usually from 57.5 µM), for inactives: top-dose activation, most hits filed as activators. 0.3% of 370,000 active; active = well fitted activation curve with a large enough effect; inconclusive = small, poorly fitted or top-dose-only effect; note: potency is the fitted concentration of half-maximal effect; nearly all actives have a fitted effect of over 60% in size
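HEK293T cells stably expressing RXFP1 were pretreated with the PDE4 inhibitor Ro 20174, exposed to compounds for 30 min at 37C, lysed, and cAMP was read by TR-FRET. Data normalized to buffer (basal) and 29 nM porcine relaxin (100%).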
Akt phos inh: Akt phosphorylation inhibition | Neuro2A IGF-stimulated pAkt S473 HTRF, 20 min; hits give low values | activity change, % for hits at 50 µM | 0.32% of 360,000 active | AID 651550; in the data active = activity change below about -80%; inconclusive = mostly about -51% to -80%
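Neuro2A cells in DMEM with 0.5% FBS, overnight at 37 deg C, given compound at single 50 µM final, then IGF (6 nM final) for 20 min at 37 deg C. Lysed; phospho-Akt Ser473 by HTRF after 24 h, 665/615 ratio.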
KCNH2 3.1 block: inhibitors of human KCNH2 3.1 potassium channel isoform; 0.95% of 340,000 active; activity change, % (tested at about 1.8 µM); U2OS KCNH2 3.1, thallium flux FluxOr; hits give low values;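 active = maximum activity change below -70%; inconclusive = maximum activity change from -70% to -50%; inactive = maximum activity change above -50%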;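 note: thallium influx rate constant from kinetic fluorescence after stimulation buffer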
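Virally transduced U2OS (3.1 isoform, 4 h infection in dark at RT) → overnight 37 C → FluxOr + Red40 in HBSS/HEPES, 45 min → stimulation buffer, 2 min kinetic read → rate constant vs DMSO controls.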
Active calls of the source: *; i = inactive; ? = inconclusive; / = no result given; ! = not confirmed by another sample. Most compounds without a hit are left out; they make up all but 1.7% or so of the library. % is set by controls: 0 for no effect and ±100 for the full control effect.

SMILES	hERG WT inh	RXFP1 antagonist	RXFP1 agonist	Akt phos inh	KCNH2 3.1 block
Cc1c(Cc2ccccc2)c(=O)oc2cc(OCc3nn[nH]n3)ccc12	-3	-3	0%	i	5
CSc1ccc(CN(C)CC(=O)Nc2ccccc2C(=O)NC2CC2)cc1	1	2	1%	i	2
CC(C)(C)c1ccc(NC(=O)N2CCN(c3ccc([N+](=O)[O-])cn3)CC2)cc1	3	?	-1%	i	-103*
COc1ccc(C2N(S(=O)(=O)c3ccc(C)cc3)CCN2S(=O)(=O)c2ccc(C)cc2)cc1	-6	-1	4%	/	-72*
O=C(Cn1ccnc1[N+](=O)[O-])N(CCO)CCO	-1	3	/	i	10
CC(C)CCC(CCNCc1ccccn1)c1ccc(Cl)cc1 (stereo not drawn)	-33	-69*	-1%	i	-91*
CCOC(=O)Cc1csc(NC(=S)NC(=O)c2ccccc2)n1	3	-7	2%	i	1
COc1ccc(C)cc1NC(=S)NNC(=O)c1c(Br)cnn1C	2	-6	-1%	i	-6
O=C(c1ccc(Cl)cc1)N1CCN(C(=O)C2CCCCC2)CC1	-8	2	2%	i	-1
C=CCNC(=O)/C(C#N)=C/c1ccc(OS(=O)(=O)c2ccc(C)cc2)c(OC)c1	16	-61*	3%	i	-13
CSC1=NC2(CC(c3ccccc3)Oc3cc(O)ccc32)CC(C)(C)N1 (stereo not drawn)	?	-12	0%	i	-94*
COc1ccc(-c2ccnc3nc(-n4cccc4)nn23)cc1	0	-26	3%	i	14
CC(C)CC(NC(=O)OC(C)(C)C)c1cn([C@@H](CCCCNC(=O)OC(C)(C)C)C(=O)N2CCN(C(=O)OC(C)(C)C)CC2)nn1 (stereo partly drawn)	-2	/	1%	i	0
Cn1c2c(c(=O)n(C)c1=O)C(c1ccccc1Cl)CC(=O)N2 (stereo not drawn)	-4	/	0%	i	1
CN(C)CCCNc1cc(C(C)(C)C)nc2c(-c3ccccc3)cnn12	-2	-61*	0%	i	-10
CCc1ccc(NC(=O)CN(c2ccc(OC)cc2)S(=O)(=O)c2c(C)nn(C)c2C)cc1	-1	-113*	-1%	i	-27
COc1ccccc1N(CN1CCCC1=O)C(=O)c1c(F)cccc1Cl	-3	6	-1%	i	-1
O=c1nccc(NCc2ccco2)[nH]1	7	1	2%	-108%*	-2
O=C(c1ccoc1)N1CCCC(CO)(CCCc2ccccc2)C1 (stereo not drawn)	-16	-1	-1%	i	-155*
COc1cc(OC)c(NC(=O)c2cc(CN3CCOCC3)on2)cc1Cl	/	-14	1%	/	/
CCOC(=O)c1csc(NC(=O)C(C)(C)C)n1	11	/	0%	i	-5
CCN(CC)Cc1c(C(=O)N/N=C/c2cccnc2)nnn1-c1nonc1N	-4	2	2%	i	23
COC(=O)c1cc(S(=O)(=O)NCC2CCN(Cc3ccccc3F)CC2)c[nH]1	11	-2	-1%	i	-118*
NC(=O)/C=C/C(=O)Nc1ccc(Cl)cc1	5	7	-1%	i	-8
COC(=O)[C@H]1C[C@@H]1[C@H](NS(=O)(=O)c1ccccc1)c1ccccc1	-7	/	3%	i	12
SMILES	hERG WT inh	RXFP1 antagonist	RXFP1 agonist	Akt phos inh	KCNH2 3.1 block
COc1ccccc1-n1c(SCC(N)=O)nc2c(c1=O)SCC2	-7	/	1%	i	-70*
Cn1c(=S)c2[nH]c(SCCC(C)(C)C)nc2n(C)c1=O	-115*	5	/	i	-49
C=CCn1c(CNc2ccccc2)nnc1SCC(=O)N/N=C/c1ccc(O)cc1O	-5	-14	1%	i	9
O=C(Nc1ccc2c(c1)OCO2)C1CCCN(S(=O)(=O)c2cccs2)C1 (stereo not drawn)	0	-6	2%	i	21
c1ccc(COc2ccc(OCCCN3CCCC3)cc2)cc1	29	/	0%	i	-50
Cc1ccc(NC(=O)CN2C(=O)NC(Cc3c[nH]c4ccccc34)C2=O)cc1 (stereo not drawn)	-26	3	-3%	i	-101*
COc1ccccc1NC(=O)c1ccccc1N(Cc1ccccc1)S(C)(=O)=O	-215*	-4	-1%	i	14
COc1ccc(CN2CCCN(S(=O)(=O)c3ccc(Br)cc3)CC2)cc1	-126*	-17	-2%	i	-102*
Cc1cc(C)c(S(=O)(=O)N2CCN(S(=O)(=O)N3CCCCCC3)CC2)c(C)c1	4	6	2%	i	5
CC(CCc1ccccc1)NC(=O)C(=O)NCCO (stereo not drawn)	8	14	-3%	i	-78*
CN1CCN(c2ccc(NC(=O)c3ccc(-c4ccc(Cl)cc4)o3)cc2)CC1	16	?	-4%	i	-95*
Cc1cc(C)c2cc(C#N)c(N3CCCN(S(=O)(=O)c4ccccc4)CC3)nc2c1	-19	-8	/	i	-70*
O=C(NCCCN1CCCCC1)C1CCC(=O)N1CCc1ccccc1 (stereo not drawn)	-4	-22	0%	i	11
N#CC1=C(N)OC2=C(CC/C2=C\c2ccccc2Cl)C1c1ccccc1Cl (stereo not drawn)	-9	-25	1%	i	1
Cc1cc2ccc3ccccc3c2cc1CN(C)C	18	-107*	0%	i	-1
COc1cccc(C(CC(=O)O)NS(=O)(=O)c2ccc3c(c2)N(C(C)=O)CC(C)O3)c1 (stereo not drawn)	4	5	1%	i	-6
O=C(Nc1cccc(F)c1)C1CCCCC1	5	/	1%	i	6
CCOc1ccc(C(=O)Nc2ccc(NC(=O)c3ccco3)c(Cl)c2)cc1Cl	2	1	18%	i	-72*
COc1ccc(N2CCN(C(=O)c3cc(C4CC4)nn3-c3ccccc3)CC2)cc1	1	6	1%	i	4
O=C(CNC(=O)N1CC(=O)Nc2ccccc21)NCc1ccccc1Cl	-1	-61*	-1%	i	6
COc1ccc(-n2nc(C(=O)NCC(=O)NCCCN3CCCCCC3)c3ccccc3c2=O)cc1Cl	2	-13	4%	i	-86*
CC(C)Cn1c(-c2csc3ccccc23)n[nH]c1=S	2	-2	-2%	i	8
COc1cc(F)ccc1-c1csc(C(C)(O)c2ccc(F)c(F)c2)n1 (stereo not drawn)	/	/	/	i	/
CCCOc1ccc(C2=NNC(c3cccs3)=Nc3ccc(OC)cc32)cc1	-4	5	0%	-125%*	-1
CC(=O)Nc1ccc(OCC(O)Cn2c(CO)nc3ccccc32)cc1 (stereo not drawn)	-2	0	-3%	i	17
Cc1ccc2nc(NC(=O)CSc3nccn3Cc3ccc(F)cc3)sc2c1	/	/	0%	/	/
O=C(NCc1n[nH]c(=S)n1-c1ccc(Cl)c(Cl)c1)c1ccc(S(=O)(=O)N2CCCCC2)cc1	-14	-60*	1%	i	7

High-throughput results deposited in PubChem by National Center for Advancing Translational Sciences (NCATS).
